Reference: PubChem BioAssay (NCATS)
Records with an inconclusive call do not appear. A call without a number means that no potency is given here. A number with no mark means an inactive call. Active and inactive are the calls of the source. The call rests on the fitted dose curve; in most records, active means well fitted inhibition curve with a large enough effect; inconclusive means small, poorly fitted or top-dose-only effect; inactive means flat fitted curve, though single readings scatter.

The compounds below were run against Calcium and integrin-binding protein 1 (Homo sapiens) (UniProt Q99828) (assay: Primary qHTS for Identification of Calcium Integrin Binding Protein 1 (CIB1) Competitor (AID 1508620;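 further: GST tagged CIB1 binding a fluorescein labelled alphaIIb integrin peptide tracer; top concentration of the series differs between compounds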)). Settings: CIB1-GST / FITC-alphaIIb peptide fluorescence polarization; series mostly up to 57.7 µM.
Chain of Calcium and integrin-binding protein 1 (Homo sapiens) (Q99828 whole entry, looked up): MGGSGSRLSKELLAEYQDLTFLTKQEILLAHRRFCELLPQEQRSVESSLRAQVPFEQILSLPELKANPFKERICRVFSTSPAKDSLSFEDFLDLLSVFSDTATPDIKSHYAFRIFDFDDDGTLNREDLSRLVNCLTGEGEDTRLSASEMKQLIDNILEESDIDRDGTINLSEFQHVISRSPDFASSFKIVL
How it was run: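 Fluorescence polarization competition: CIB1-GST (1 uM final) preincubated with compound 15 min at room temperature, then FITC-labeled alphaIIb peptide (100 nM final) added for another 15 min. Polarization read at Ex 480/Em 540.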
`CNC(=O)c1ccc2c(C(=Nc3cccc(CN(C)C)c3)c3ccccc3)c(O)[nH]c2c1` was tested, and the Potency was “inactive”.
In the case of `COc1cc(N2CCN(C)CC2)ccc1Nc1nc(N)c(C(=O)c2c(Cl)cccc2Cl)s1`, the Potency was “inactive”.
For `Cc1ccc2c(=O)c3cccc(CC(=O)O)c3oc2c1C`, the Potency was “inactive”.
In the case of `CN[C@@H](C)[C@H]1[C@H](O)C[C@@]2(C)[C@@H]3CC[C@H]4C(C)(C)[C@@H](NC)CC[C@@]45C[C@@]35CC[C@]12C`, the Potency was “inactive”.
`CCCCC[C@H](O)C=C[C@H]1[C@H](O)CC(=O)[C@H]1CCCCCCC(=O)O` was tested, and the Potency was “inactive”.
With `Nc1ncnc2c1c(-c1cccc(OCc3ccccc3)c1)cn2C1CC(CN2CCC2)C1` (stereo not given) the Potency was “inactive”.
With `CCOC(=O)c1c(CSc2ccccc2)n(C)c2cc(Br)c(O)c(CN(C)C)c12` the Potency was “inactive”.
`O=C(NCCCCN1CCOCC1)c1cc2ccccc2o1` was tested, and the Potency was “inactive”.
In the case of `Cc1cc(-c2ncc(CC(=O)Nc3ccc(-c4cnccn4)cn3)cc2C)ccn1`, the Potency was “inactive”.
In the case of `COc1ccc(-c2ccc3ncc4c(c3c2)n(-c2ccc(N3CCNCC3)c(C(F)(F)F)c2)c(=O)n4C)cn1`, the Potency was “inactive”.
For `CC(NCCc1ccc(O)cc1)C(O)c1ccc(O)cc1` (stereo not given), the Potency was “inactive”.
In the case of `CC(C)C[C@@H](N)[C@H](O)C(=O)N[C@H](C(=O)N[C@H](C(=O)N[C@@H](CC(=O)O)C(=O)O)C(C)C)C(C)C`, the Potency was “inactive”.
`O=C1NC(=O)C(c2cnc3ccccn23)=C1c1cn2c3c(cccc13)CN(C(=O)N1CCOCC1)CC2` was tested, and the Potency was “inactive”.
With `COc1ccc2ccc(=O)oc2c1CC=C(C)C` the Potency was “inactive”.
For `CCCCCCCCCCCCCC(=O)N[C@H](CO)[C@H](O)c1ccc([N+](=O)[O-])cc1`, the Potency was “inactive”.
Work on `CN[C@H]1[C@@H](O[C@@H]2[C@H](O[C@@H]3[C@@H](O)[C@@H](O)[C@@H](N=C(N)N)[C@@H](O)[C@@H]3N=C(N)N)O[C@H](C)[C@@]2(O)C=O)O[C@@H](CO)[C@@H](O)[C@H]1O` yielded an activity change, negative = inhibition of -2.24% [at 12.4 µM].
With `Cc1c(C(=O)Nc2ccc(N3C[C@@H](C)O[C@@H](C)C3)nc2)cccc1-c1ccc(OC(F)(F)F)cc1` the Potency was “inactive”.
`CCC(=C(c1ccc(O)cc1)c1ccc(OCCNC)cc1)c1ccccc1` was tested, and the Potency was “inactive”.
With `CC[C@H]1OC(=O)[C@H](C)[C@@H](O[C@H]2C[C@@](C)(OC)[C@@H](O)[C@H](C)O2)[C@H](C)[C@@H](O[C@@H]2O[C@H](C)C[C@H](N(C)C)[C@H]2O)[C@](C)(O)C[C@H](C)C(=NOCOCCOC)[C@H](C)[C@@H](O)[C@]1(C)O` the Potency was “inactive”.
For `C=CC[N+]1([C@H]2C[C@H]3[C@@H]4CC[C@H]5C[C@H](O)[C@@H](N6CCOCC6)C[C@]5(C)[C@@H]4CC[C@]3(C)[C@H]2OC(C)=O)CCCC1`, the Potency was “inactive”.
`CC[C@]1(O)C[C@H]2CN(CCC3=c4ccccc4=N[C]3[C@@](C(=O)OC)(c3cc4c(cc3OC)N(C)[C@H]3[C@@](O)(C(N)=O)[C@H](O)[C@]5(CC)C=CCN6CC[C@]43[C@@H]65)C2)C1` was tested, and the Potency was “inactive”.
`CC(=O)O[C@]1(C(C)=O)CC[C@H]2[C@@H]3C=C(Cl)C4=CC(=O)[C@@H]5C[C@H]5[C@]4(C)[C@@H]3CC[C@@]21C` was tested, and the Potency was “inactive”.
`Cc1cnc(CNC(=O)c2c(=O)c3ccc(N4CCCN(C)CC4)nc3n3c2sc2ccccc23)cn1` was tested, and the Potency was “inactive”.
For `Cc1cc(CS(=O)(=O)c2ccccc2)cc(OCc2ccc(CN3CCC[C@H]3CO)cc2)c1`, the Potency was “inactive”.
`CN1CCN2c3ncccc3Cc3ccccc3C2C1` (stereo not given) was tested, and the Potency was “inactive”.
